D2 PAM-1: human D2 receptor positive allosteric modulation. AID 624464. P14416. 360,000 compounds, 0.23% hits. DiscoveRx D2 beta-arrestin cells, luminescence, 90 min; 100% = 57 uM dopamine signal. potentiation, % (concentration not given with the values); in the data active means potentiation above about 50%; inconclusive means mostly about 30% to 49%
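PathHunter beta-arrestin assay in DiscoveRx D2 cells. Compounds were added with an EC20 of dopamine (50 nM final) for 90 min at 37 deg C. Luminescence was read 1 h after detection reagent, with 57 uM dopamine as the EC100 control.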
D2 ag-1: activates the human D2 dopamine receptor; P14416; DiscoveRx PathHunter D2 beta-arrestin, luminescence, 90 min; 100% = 57 uM dopamine signal; activation, % (no concentration beside the values); 360,000 compounds, 0.084% hits; in the data active means activation above about 40%; inconclusive means between about 15% and that limit
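Agonist mode: compounds alone added to overnight-plated D2 PathHunter cells for 90 min at 37 C, with 57 uM final dopamine (EC100) defining full response. Beta-arrestin recruitment detected by chemiluminescent reagent, read after 1 h at ambient temperature.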
Apoferritin bind: binds horse apoferritin like a general anesthetic. apoferritin/1-aminoanthracene competitive binding, fluorescence. AID 485281. P02791. Potency, µM (titrated, usually from 77.5 µM), for the others: top-dose activity change, negative = displacement, usual class: inhibitors. 350,000 compounds, 0.074% hits; further: potency means the concentration at half of the fitted maximal effect; on the % scale 0 is the no-effect control and ±100 the full control effect; nearly all actives have a fitted effect of over 20% in size
Target sequence (P02791 2-175 limits assumed): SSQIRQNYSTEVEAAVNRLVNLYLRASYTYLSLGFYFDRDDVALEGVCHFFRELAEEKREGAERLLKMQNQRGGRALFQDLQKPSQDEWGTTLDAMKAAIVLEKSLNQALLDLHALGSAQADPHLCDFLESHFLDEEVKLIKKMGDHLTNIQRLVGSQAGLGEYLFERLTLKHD
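Steps: apoferritin (10 uM) was premixed with half-saturated 1-AMA in PBS, compounds were pin-transferred, plates stood 10 min at room temperature, fluorescence was read at 380/535 nm, and curves were fitted with a Hill equation.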
D2 antagonist: antagonists of human D2 dopamine receptor; 340,000 compounds, 2% hits; inhibition, % at 10 µM; P14416; AID 485344; HEK293 TREx D2 cells, calcium flux, dopamine EC80; in the data active means inhibition above about 30%; inactive means below that, where a call was filed; further: 0% is about no effect
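Cells plated overnight at 30 C with tetracycline; no-wash calcium dye, 30–90 min RT; 10 s baseline; compound pinned; 180 s read; EC80 dopamine added; another 180 s read.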
D2 ag-2: agonists of human D2 dopamine receptor; P14416; activation, % at 2 µM; 340,000 compounds, 0.53% hits; HEK293 T-REx D2 cells, calcium flux agonist mode;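 active means activation over 3 SD above normal in the single-dose calcium agonist read, cut at about 30% in these data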; further: 0% is about no effect
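Tetracycline-induced HEK293 Trex cells with D2 receptor force-coupled to calcium signaling, plated overnight at 30 C and loaded with no-wash calcium dye. Calcium flux read kinetically for 180 s after compound addition; responses flag agonists.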
D2 PAM-2: positive allosteric modulators of human D2 dopamine receptor; AID 485347; potentiation, % at 10 µM; HEK293 T-REx D2, calcium flux, EC20 dopamine potentiation; 340,000 compounds, 0.34% hits; P14416;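 active means potentiation over 3 SD above the plate norm, cut at about 30% in these data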; further: 0% is about no effect
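Potentiation of an EC20 dopamine calcium response is measured in a force-coupled, tetracycline-inducible Hek293 Trex D2 line. Compound-only kinetic reads over 180 s flag agonists before dopamine addition.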
D3 ag: confirmation of human D3 dopamine receptor agonists, beta-arrestin; DiscoveRx D3 beta-arrestin cells, luminescence, 90 min; Potency, µM (top dose mostly 76.9 µM), for the others: top-dose activation, hits mostly activators; shares compounds with D2 ag-2; AID 720506; 2,300 compounds, 4% hits;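 further: potency means the concentration at half of the fitted maximal effect; 100% = dopamine control response; nearly all actives have a fitted effect of over 70% in size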
Target sequence (P35462 whole entry, looked up): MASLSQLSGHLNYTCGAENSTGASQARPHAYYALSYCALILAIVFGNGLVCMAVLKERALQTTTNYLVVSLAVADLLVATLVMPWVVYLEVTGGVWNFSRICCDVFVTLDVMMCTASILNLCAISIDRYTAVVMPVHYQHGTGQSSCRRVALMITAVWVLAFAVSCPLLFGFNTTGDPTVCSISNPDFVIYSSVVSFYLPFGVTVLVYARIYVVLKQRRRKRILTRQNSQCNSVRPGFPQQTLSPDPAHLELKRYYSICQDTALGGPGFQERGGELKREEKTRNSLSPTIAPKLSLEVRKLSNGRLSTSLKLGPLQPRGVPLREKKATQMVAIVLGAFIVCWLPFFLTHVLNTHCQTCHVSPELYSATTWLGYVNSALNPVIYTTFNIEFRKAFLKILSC
D2 ag-3: counter-screen for D3 agonists: human D2 dopamine receptor agonism. shares compounds with D2 ag-2. DiscoveRx PathHunter D2 beta-arrestin, luminescence, 90 min; response scale: percent relative to full dopamine signal. Potency, µM (top dose mostly 76.9 µM), for inactives: top-dose activation, usual class: activators. 2,300 compounds, 5.9% hits; further: potency means the concentration at half of the fitted maximal effect; % of control where 0% means no effect; nearly all actives have a fitted effect of over 70% in size
An asterisk follows results filed as active; ? = inconclusive; / = not tested or not shown; ! = not confirmed by another sample. Sampled rows, rich in hits. Any-hit rate of the full collection: about 2.5%. Unless noted, the call rests on the fitted dose curve; in most records, active means well fitted curve in the direction sought with a large enough effect; inconclusive means small, poorly fitted or top-dose-only effect, or another doubt; inactive means no such curve, though single readings can be large; an effect the other way counts as inactive or inconclusive.

SMILES	D2 PAM-1	D2 ag-1	Apoferritin bind	D2 antagonist	D2 ag-2	D2 PAM-2	D3 ag	D2 ag-3
Cc1ccc(NC(=O)NCCN2CCN(c3ccccc3)CC2)cc1Cl	-27	7	2%	65*	66*	-26	30%	?
CCOC(=O)[C@H]1[C@H]2COc3cc(OC)ccc3[C@@H]2N2C(=O)CN(Cc3ccco3)C(=O)[C@@]12C	-2	1	/	-5	0	6	-5%	-4%
CN(Cc1ccccc1)C(=O)c1nc2ccccn2c1CNCCOc1cccnc1	-9	-4	-6%	-10	41*	-26	-7%	2%
COc1ccc(C)cc1NC(=O)CN1CCN(c2ccccn2)CC1	0	11	-5%	-3	53*	-18	13%	21%
Cc1ccc(C)c(NS(=O)(=O)c2ccc(-c3cnc(C4CC4)o3)cc2)c1	-10	5	-16%	-9	0	2	/	/
COC(=O)c1ccc(CN2CCCC(C(=O)Nc3cccc(-n4cccn4)c3)C2)cc1 (stereo unspecified)	-26	4	-17%	-19	0	-16	/	/
CC(=O)c1ccc(NC(=O)C2CCC(CNS(=O)(=O)c3cccc4nsnc34)CC2)cc1 (stereo unspecified)	/	/	?	/	/	0	/	/
O=C(Cn1cc2c(n1)CCCC2)NCCCN1CCN(c2ccccc2F)CC1	-8	-1	-9%	76*	18	-30	-6%	3%
COc1ccc(-c2[nH]ncc2CN2CCN(c3ccccn3)CC2)c(OC)c1	5	10	-3%	57*	69*	-22	-19%	9%
Cn1c(SCC(=O)N2CCN(c3ccccc3)CC2)nnc1-c1ccco1	-10	-3	-9%	2	1	-9	/	/
COc1ccccc1NC(=S)NNC(=O)c1nn(C)c(C)c1Br	-13	-6	4%	-4	2	-6	/	/
COc1ccc(NS(=O)(=O)c2ccc(C)c(C(=O)N3CCC3)c2)cc1	-1	1	/	49*	73*	-29	0%	26%
CN(Cc1c(C(=O)N/N=C/c2ccccc2)nnn1-c1nonc1N)C1CCCCC1	-2	-5	-1%	-9	0	-3	/	/
COc1cc(OC)cc(C(=O)N[C@H](C(=O)Nc2ccccc2N2CCOCC2)C(C)C)c1	-4	-1	?	8	45*	-20	-3%	-3%
O=C(CCN1CCN(c2ccc(F)cc2)CC1)Nc1ccccc1F	-17	2	-5%	65*	35*	-37	4%	-1%
COc1cc(/C=N/NC(N)=O)ccc1OC(=O)c1cccs1	0	4	-21%	-3	0	3	/	/
O=C(NCCNC1CCC(c2ccccc2)CC1)c1cccs1 (stereo unspecified)	-18	-2	-14%	48*	50*	-11	-5%	-3%
Cc1cc(Nc2ccc(Cl)cc2)n2ncnc2n1	-4	-2	-1%	-3	0	5	/	/
Cn1c(C(=O)O)c(CC(=O)NCC2COc3ccccc3O2)c2ccccc21 (stereo unspecified)	11	-4	-10%	42*	0	1	-9%	?
CC(Sc1nc2ccccc2c(=O)n1CCc1ccc(S(N)(=O)=O)cc1)C(=O)NC(N)=O (stereo unspecified)	1	9	-5%	3	-2	40*	/	/
CN(C)c1ccc(NC(=O)CCN2CCN(c3ccccn3)CC2)cc1	?	?	-7%	85*	80*	-27	?	0.25µM*
CC(C)C(=O)Nc1ccc2c(c1)nc(CCN1CCN(c3ccccc3)CC1)n2C	-9	-2	9%	18	61*	-21	?	8%
CC1CCCC(C)N1C(=O)CSc1nnc(COc2ccc(F)cc2)o1 (stereo unspecified)	-7	1	?	4	0	0	/	/
CN(CC(=O)NCc1ccccc1)CC(=O)Nc1ccc(Cl)c(C(F)(F)F)c1	-1	7	/	22	2	3	4%	3%
CC(=O)N/C(=C/C(C)C)c1ccccc1	-2	-1	/	1	0	-7	-2%	-4%
SMILES	D2 PAM-1	D2 ag-1	Apoferritin bind	D2 antagonist	D2 ag-2	D2 PAM-2	D3 ag	D2 ag-3
Nc1c(Cl)c(Cl)nc(C(=O)OCC(=O)NC2CCCCC2)c1Cl	?	53*	?	57*	64*	-11	19%	?
CCCNC(=O)C(Cc1cccc(C#N)c1)NC(=O)c1ccc(C#N)cc1 (stereo unspecified)	-55	-3	/	-1	-1	-6	-5%	-6%
O=C(COC(=O)C1CCN(S(=O)(=O)c2cccs2)CC1)Nc1ccccc1Br	-5	12	3%	-28	1	1	/	/
C/C(=N\NC(=O)C12CCC(C)(C(=O)O1)C2(C)C)c1ccccc1O (stereo unspecified)	-9	?	-3%	82*	83*	-30	?	?
CCN(CC)CCn1c2ccccc2c2nc3ccccc3nc21	-28	-4	-7%	-3	0	-8	/	/
COc1ccc(Oc2ncnc3sccc23)cc1	2	-2	-10%	9	0	7	/	/
NC(=O)C[C@@H]1NC(=O)[C@H](CCC(=O)O)NC(=O)c2cc([N+](=O)[O-])cc(I)c2OCC[C@@H](C(N)=O)NC1=O	-25	-3	-6%	3	0	1	/	/
COc1cc(CN2CCC(C(=O)N3CCN(c4ccccc4F)CC3)CC2)ccc1O	1	8	-22%	39*	39*	-21	?	22%
FC(F)(F)c1ccc(Cl)c(NC2=NCCCCC2)c1	-10	-6	?	11	53*	-19	-1%	13%
O=C(c1cc(-c2ccccc2)nc2ccccc12)N1CCCC1	-3	-4	-10%	-11	-1	-4	/	/
CC(=NOC(=O)c1ccc(F)cc1)c1nccs1	-7	-5	/	/	/	/	/	/
CCCN(CCC)S(=O)(=O)c1ccc(C(=O)OCCN2C(=O)c3cccc4c(N5CCOCC5)ccc(c34)C2=O)cc1	-6	2	22%	10	62*	-3	-4%	0%

Assay outcomes as filed in PubChem BioAssay.
